Results published in PubChem BioAssay (Tox21).
Values joined by “and” are separate entries in the source; they are usually repeats but may differ in a detail not shown here. Equal values may be shown once. Records with an inconclusive call do not appear. Some compounds were tested as several samples or in several runs, with calls that do not always agree. Active and inactive are the calls of the source. Unless noted, calls come from the whole dose curve; as a rule, active = well fitted curve in the direction sought with a large enough effect in the repeat runs; inconclusive = weak or mixed curves; inactive = no such curve, though single readings can be large; an effect the other way counts as inactive or inconclusive.

How the values were obtained:
[1] = qHTS assay to identify small molecule agonists of H2AX (AID 1224845; active = well fitted activation curve with a large enough effect in the signal ratio in the repeat runs, not every such curve was filed as active; the % refers to the signal ratio; note: potency is the fitted concentration of half-maximal effect)
Procedure, shortened: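 Wild-type CHO-K1 cells plated overnight, then exposed 3 hr at 37C to compounds at 15 concentrations (0.76% DMSO). Lysed, then HTRF anti-pH2AX(S139)-cryptate/anti-H2AX-d2 detection after 24 hr at room temperature; emissions 665 and 620 nm.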

[2] = qHTS assay to identify small molecule agonists of H2AX - cell viability counter screen (AID 1224847; calls by dose curve; note: nearly all actives have a fitted effect of over 30% in size; note: potency is the fitted concentration of half-maximal effect; for activity change, negative = cytotoxicity: top concentration of the series differs between compounds)
Procedure, shortened: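 Read-out: CellTiter-Glo luminescence, 30 min RT. Cells: wild-type CHO-K1, 1000/well, 10% FBS, plated overnight at 37C. Treatment: 15 concentrations, 3 hr, 37C, 0.76% DMSO.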

[3] = qHTS assay to identify small molecule antagonists of the estrogen related receptor (ERR) signaling pathway from Tox21 library (AID 1224848); note: nearly all actives have a fitted effect of over 50% in size; note: potency is the fitted concentration of half-maximal effect
Procedure, shortened: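 First, 2,000 ERR cells per well were plated and held 6 h at 37 C/5% CO2. Next, compounds in DMSO were pinned in and left 18 h at 37 C. Finally, ONE-Glo was added and luminescence read after 30 min at room temperature.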

[4] = qHTS assay to identify small molecule agonists of the estrogen related receptor (ERR) signaling pathway from Tox21 library (AID 1224849; calls by dose curve; note: nearly all actives have a fitted effect of over 15% in size); conditions: ERR reporter cell line, ONE-Glo luciferase, 18 h
Procedure, shortened: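 Cells carrying the ERR reporter were plated and allowed to settle for 6 h, exposed to library compounds for 18 h at 37 C, then lysed with ONE-Glo and luminescence measured.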

[5] = qHTS RealTime-Glo MT Cell Viability Assay in HepG2 cells - 24 hour (AID 1224867); note: nearly all actives have a fitted effect of over 50% in size; note: potency is the fitted concentration of half-maximal effect
Procedure, shortened: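 qHTS, HepG2, 600 cells/well, RealTime-Glo (NanoLuc + prosubstrate) added with cells; 5 h preincubation; DMSO compound addition; 37 C; luminescence at 0/8/16/24/32/40 h.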

[6] = qHTS RealTime-Glo MT Cell Viability Assay in HEK293 cells - 32 hour (AID 1224868); note: nearly all actives have a fitted effect of over 50% in size; note: potency is the fitted concentration of half-maximal effect; for activity change, negative = cytotoxic: top concentration of the series differs between compounds
Procedure, shortened: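 Assay medium contained NanoLuc luciferase plus cell-permeant prosubstrate, added with HEK293 cells at 600 cells/well. After 5 h at 37 C/5% CO2 compounds were added; plates stayed at 37 C for 40 h with serial luminescence reads.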

[7] = A CellTox Green Cytotoxicity Assay to monitor cytotoxicity in HEK293 cells - 0 hour (AID 1224869); note: nearly all actives have a fitted effect of over 50% in size; note: potency is the fitted concentration of half-maximal effect
Procedure, shortened: (§1)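 Cells (HEK293, 600/well) and dye reagent are dispensed together. After 5 h at 37 C, 23 nL compound is pinned in. Plates stay at 37 C for 40 h with fluorescence read at 0h, 8h, 16h, 24h, 32h and 40h.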

[8] = qHTS RealTime-Glo MT Cell Viability Assay in HepG2 cells - 40 hour (AID 1224870); note: nearly all actives have a fitted effect of over 50% in size; note: potency is the fitted concentration of half-maximal effect
Procedure, shortened: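 HepG2 cells mixed with RealTime-Glo MT reagents (NanoLuc plus cell-permeant prosubstrate) were seeded at 600 cells/well, incubated 5 h at 37 C/5% CO2, then pinned with compounds in DMSO; nonlytic luminescence tracked viability during 40 h treatment.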

[9] = A CellTox Green Cytotoxicity Assay to monitor cytotoxicity in HEK293 cells - 40 hour (AID 1224871); note: nearly all actives have a fitted effect of over 45% in size; note: potency is the fitted concentration of half-maximal effect
Procedure, shortened: as §1

[10] = qHTS assay to identify small molecule agonists of the hypoxia (HIF-1) signaling pathway (AID 1224846; active = well fitted activation curve with a large enough effect in the signal ratio in the repeat runs, not every such curve was filed as active; the % refers to the signal ratio)
Procedure, shortened: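 Compounds from the Tox21 10K library, dissolved in DMSO, are tested for induction of a hypoxia response element–controlled beta-lactamase reporter in ME-180 cells. Exposure lasts 17 hrs at 37C after a 5 hr settling period, followed by CCF4-AM FRET substrate.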

[11] = at 92.4 µM (top of the series) unless noted
% is set by controls: 0 for no effect and ±100 for the full control effect.

C=C(c1ccc(C(=O)O)cc1)c1cc2c(cc1C)C(C)(C)CCC2(C)C
101 µM (active) and inactive: Potency [2]
inactive: activity change, positive = activation ([4]; at 42.5 µM (top of the series)) -34.6% | activity change, positive = activation ([4]; at 92.4 µM (top of the series)) -63.5% | Potency [5] | Potency [6] | Potency [7] | Potency [8]
30.9 µM (active) and inactive: Potency [9]
active: Potency [1] 89.8 µM | Potency [3] 21.7 µM and 23.7 µM

CN1[C@@H]2CC[C@H]1CC(OC(=O)C(CO)c1ccccc1)C2 (stereo not given in full)
inactive: Potency [1] | Potency [2] | Potency [5] | Potency [6] | Potency [7] | Potency [8] | Potency [9]

CCCCCCCCCCCCOC(=O)c1cc(O)c(O)c(O)c1
active: Potency [1] 11.3 µM | Potency [2] 100 µM | Potency [5] 54.7 µM and 49 µM | Potency [6] 3.87 µM and 3.47 µM | Potency [8] 54.9 µM | Potency [9] 34.5 µM and 49 µM
inactive: Potency [7]

O=C(Nc1ccc(Cl)c(Cl)c1)c1cc(Cl)cc(Cl)c1O
inactive: Potency [1] | activity change, positive = activation [4, 11] -15.1% | Potency [7]
active: Potency [2] 10.1 µM | Potency [3] 1.09 µM | Potency [6] 4.9 µM | Potency [8] 12.3 µM

CCCCCCOc1ccc(O)cc1
inactive: Potency [3] | activity change, positive = activation [4, 11] 0.107% | Potency [7] | Potency [8]
active: Potency [1] 11.3 µM | Potency [2] 113 µM | Potency [6] 0.0692 µM | Potency [9] 19.5 µM

Nc1ncnc2c1ncn2[C@@H]1O[C@H](COP(=O)(O)O)[C@@H](O)[C@H]1O
inactive: Potency [1] | Potency [2] | Potency [6] | Potency [7] | Potency [8] | Potency [9]

C1CC(COCC2CO2)CCC1COCC1CO1 (stereo not given)
inactive: Potency [1] | Potency [2] | activity change, positive = activation [4, 11] -24.4% | Potency [5] | Potency [6] | Potency [7] | Potency [9]

CC1=C(/C=C/C(C)=C/C=C/C(C)=C/C(=O)Nc2ccc(O)cc2)C(C)(C)CCC1
active: Potency [2] 103 µM | Potency [3] 14 µM and 11.9 µM | Potency [6] 1 µM and 425 nM
inactive: Potency [1] | activity change, positive = activation ([4]; at 42.5 µM (top of the series)) -57.7% | activity change, positive = activation ([4]; at 92.4 µM (top of the series)) -54.4% | Potency [7] | Potency [8]
inactive and 26.8 µM (active): Potency [5]

Oc1c(Br)cc(Br)c2cccnc12
inactive: Potency [2] | activity change, positive = activation [4, 11] -61.3% [at 42.5 µM] | Potency [5] | Potency [7]
active: Potency [1] 55.2 µM | Potency [3] 18.8 µM

CC(=O)Oc1ccc(C2(c3ccc(OC(C)=O)cc3)Oc3ccccc3NC2=O)cc1
inactive: Potency [1] | Potency [2] | Potency [5] | Potency [7] | Potency [8] | Potency [9]

CNCC[C@H](Oc1cccc2ccccc12)c1cccs1
active: Potency [5] 23.9 µM | Potency [6] 23.9 µM | Potency [8] 23.9 µM
inactive: Potency [1] | outcome [10] | activity change, positive = activation [4, 11] -62.1% [at 42.5 µM] | Potency [7]

CCC1(c2cnc[nH]2)Cc2ccccc2C1
inactive: Potency [1] | Potency [2] | Potency [5] | Potency [6] | Potency [7] | Potency [8] | Potency [9]

CC(C)C(=O)OCc1ccccc1
inactive: outcome [10] | Potency [2] | Potency [5] | Potency [7] | Potency [8]

O=C1Nc2ccc(Cl)cc2[C@@](C#CC2CC2)(C(F)(F)F)O1
active: Potency [6] 23.9 µM
inactive: Potency [1] | Potency [7]

O=C1OC(=O)c2cccc3cccc1c23
inactive: outcome [10] | Potency [3] | activity change, positive = activation [4, 11] -2.65% | Potency [5] | Potency [6] | Potency [7] | Potency [8] | Potency [9]

CCO[Si](CCCSSSSCCC[Si](OCC)(OCC)OCC)(OCC)OCC
inactive: Potency [1] | Potency [5] | Potency [6] | Potency [7] | Potency [8]

O=S(=O)(O)c1cc(S(=O)(=O)O)c2ccc3c(S(=O)(=O)O)cc(S(=O)(=O)O)c4ccc1c2c43
inactive: activation [10] -0.0206% [at 15.8 µM] | activity change, negative = cytotoxicity [2] 4.65% [at 31.6 µM] | activity, negative = inhibition [3] 17.9% [at 19 µM] | activity change, positive = activation [4, 11] 9.26% [at 19 µM] | activity change, negative = cytotoxicity [5] 3.52% [at 15.8 µM] | activity change, negative = cytotoxic [6] 2.34% [at 15.8 µM] | cytotoxicity [7] -7.26% [at 15.8 µM]

Oc1ccc(-c2ccc(O)cc2)cc1
inactive: outcome [10] | activity change, positive = activation [4, 11] -24.2% | Potency [5] | Potency [7] | Potency [8] | Potency [9]

Cc1occc1SSc1ccoc1C
inactive: outcome [10] | Potency [2] | Potency [6] | Potency [7] | Potency [8]
active: Potency [9] 54.9 µM

CCCN(CCc1cccs1)[C@H]1CCc2c(O)cccc2C1
inactive: Potency [1] | activity change, positive = activation [4, 11] -19.8% [at 42.5 µM] | Potency [5] | Potency [7] | Potency [8]
active: Potency [6] 19 µM | Potency [9] 23.9 µM

CCCCCCCCCCCC(=O)N(CC)CC
inactive: Potency [1] | Potency [5] | Potency [6] | Potency [7] | Potency [8] | Potency [9]

C=CC(C)(CCC=C(C)C)OC(=O)/C=C/c1ccccc1 (stereo not given)
inactive: outcome [10] | Potency [2] | Potency [5] | Potency [6] | Potency [8]
active: Potency [7] 38.9 µM | Potency [9] 38.9 µM

O[C@@H](c1cc(C(F)(F)F)nc2c(C(F)(F)F)cccc12)[C@H]1CCCCN1
active: Potency [5] 16.9 µM | Potency [6] 8.49 µM | Potency [8] 13.4 µM
inactive: outcome [10] | activity change, positive = activation [4, 11] -63.8% [at 42.5 µM] | Potency [7]

O=C1NC2CCCCN2C12CCN(CCCN1c3ccccc3CCc3ccc(Cl)cc31)CC2 (stereo not given)
active: Potency [3] 23.7 µM | Potency [5] 23.9 µM | Potency [6] 9.52 µM | Potency [8] 23.9 µM | Potency [9] 21.3 µM
inactive: outcome [10] | activity change, positive = activation [4, 11] -64.1% [at 42.5 µM] | Potency [7]

NC(=O)C(=O)N/N=C/c1ccc([N+](=O)[O-])o1
inactive: outcome [10] | Potency [5] | Potency [6] | Potency [7] | Potency [8]

CCCCN(CCCC)CCC(O)c1cc2c(Cl)cc(Cl)cc2c2cc(C(F)(F)F)ccc12 (stereo not given)
inactive: Potency [1] | Potency [6] | Potency [7] | Potency [9]

c1ccc(Sc2ccccc2)cc1
inactive: outcome [10] | Potency [2] | Potency [5] | Potency [7] | Potency [8] | Potency [9]

CCN(CC)CCSC(=O)C(c1ccccc1)c1ccccc1
inactive: outcome [10] | Potency [5] | Potency [6] | Potency [7] | Potency [8]

CCOC(=O)C1=C(C)NC(C)=C(C(=O)OCC)C1c1ccccc1/C=C/C(=O)OC(C)(C)C
inactive: Potency [1] | activity change, positive = activation [4, 11] -56.8% [at 42.5 µM] | Potency [7]
active: Potency [3] 13.3 µM

CCCSS/C(CCO)=C(\C)N(C=O)Cc1cnc(C)nc1N
inactive: outcome [10] | Potency [7]

CN(C)CCCN1c2ccccc2Sc2ccc(C(F)(F)F)cc21
active: Potency [6] 21.3 µM | Potency [9] 26.8 µM
inactive: outcome [10] | Potency [2] | Potency [7]

C=CC(=C)CCC=C(C)C
inactive: outcome [10] | Potency [5] | Potency [7] | Potency [9]

CC(C(O)c1ccccc1)N(C)CCOC(c1ccccc1)c1ccccc1 (stereo not given)
inactive: outcome [10] | activity change, positive = activation [4, 11] -45.6% [at 42.5 µM] | Potency [7]
active: Potency [3] 23.7 µM | Potency [6] 23.9 µM | Potency [9] 26.8 µM

O=C1NCCN1CCN1CCC(c2cn(-c3ccc(F)cc3)c3ccc(Cl)cc23)CC1
inactive: outcome [10] | activity change, positive = activation [4, 11] -56.2% [at 42.5 µM] | Potency [7]
active: Potency [2] 49.2 µM | Potency [3] 13.3 µM | Potency [5] 23.9 µM | Potency [9] 23.9 µM

CSc1ccc2c(c1)N(CCC1CCCCN1C)c1ccccc1S2 (stereo not given)
active: Potency [2] 50.3 µM and 55.2 µM | Potency [3] 27.2 µM | Potency [5] 48.8 µM and 23.9 µM | Potency [6] 15.4 µM | Potency [8] 30.8 µM | Potency [9] 30.8 µM
inactive: activity change, positive = activation ([4]; at 42.5 µM (top of the series)) -67.5% | activity change, positive = activation ([4]; at 92.4 µM (top of the series)) -73.9% | Potency [7]

O=C(O)Cc1ccc(OCCNC[C@H](O)c2ccccc2)cc1
inactive: outcome [10] | Potency [2] | Potency [5] | Potency [6] | Potency [7] | Potency [8] | Potency [9]
